# DT40 TDP1 no CPT = qHTS for Inhibitors of human tyrosyl-DNA phosphodiesterase 1 (TDP1): qHTS in cells in absence of CPT | DT40 Tdp1-/- hTDP1 cells, no CPT, ATP luminescence, 48 h | Potency, µM (doses to about 46.2 µM), for inactives: at the highest dose activity change, negative = growth inhibition, actives largely listed as inhibitors | 420,000 tested, 15% active | AID 686978, 2013; further: nearly all actives have a fitted effect of over 55% in size
#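 Chicken DT40 Tdp1-/- cells stably complemented with human TDP1 were seeded at 400 cells/well with DMSO in place of 20 nM camptothecin. After compound pinning, cells grew at least 48 hr at 37 °C; viability read by CellTiter-Glo luminescence.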
# KB-3-1 cytotox = qHTS assay for MDR1-selective chemotherapeutics: Primary screen using the parental adenocarcinoma cell KB-3-1; 400,000 tested, 1.4% active; KB-3-1 viability, CellTiter-Glo ATP luminescence, 72 h; Potency, µM (doses to about 46.1 µM), most hits filed as cytotoxic; AID 1347075, 2019; further: nearly all actives have a fitted effect of over 60% in size
#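 Multi-concentration cytotoxicity screen in KB-3-1 cells grown in DMEM lacking phenol red with 10% FBS. After 72 h at 37 °C with compound, ATP-dependent luminescence was recorded.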
# HT1080-NT tox = qHTS for induction of synthetic lethality in tumor cells producing 2HG: qHTS for the HT-1080-NT fibrosarcoma cell line | HT-1080-NT fibrosarcoma viability, CellTiter-Glo ATP luminescence, 48 h | Potency, µM (series often up to 46.1 µM), without a hit: top-dose activity, negative = less viability, actives largely listed as cytotoxic | 360,000 tested, 1.6% active;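 further: NT is the 2HG producing partner of a matched IDH1 knockdown line; 0% = DMSO-treated cells and -100% = media-only wells without cells; nearly all actives have a fitted effect of over 55% in size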
#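 750 cells/well, RPMI + 5% FBS; 2 h settle, compound pin-transfer, 48 h at 37 degrees C. CellTiter-Glo 10 min RT, luminescence. Normalized to DMSO and media-only wells.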
# KB-V1 MDR tox = qHTS assay for MDR1-selective chemotherapeutics: Primary screen using the drug-selected MDR subline cells KB-V1; KB-V1 MDR cells viability, CellTiter-Glo, 72 h; Potency, µM (titrated, usually from 46.1 µM), usual class: cytotoxic; 400,000 tested, 3.4% active; further: nearly all actives have a fitted effect of over 60% in size
#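 KB-V1 MDR subline cells in DMEM (phenol-red free, 10% FBS) exposed to compounds in qHTS concentration series for 72 h at 37 degrees C. Viability read by CellTiter-Glo luminescence; concentration-effect curves fitted after normalization and correction.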
# TDP1 cell CPT = qHTS for Inhibitors of human tyrosyl-DNA phosphodiesterase 1 (TDP1): qHTS in cells in presence of CPT | chicken DT40 Tdp1-/-;hTDP1 cells + 20 nM CPT, ATP luminescence, 48 h | Potency, µM (top dose mostly 46.2 µM), without a hit: top-dose activity change, negative = growth inhibition, hits mostly inhibitors | 420,000 tested, 12% active; further: nearly all actives have a fitted effect of over 55% in size
#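 Cell growth measured by CellTiter-Glo luminescence after a minimum 48 h, 37 C compound exposure with 20 nM CPT in Tdp1-knockout DT40 cells stably expressing hTDP1, seeded 400/well; qHTS titration format.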
# HT1080 IDH1KD tx = qHTS for induction of synthetic lethality in tumor cells producing 2HG: qHTS for the HT-1080-IDH1KD cell line; 360,000 tested, 2% active; Potency, µM (doses to about 46.1 µM), inactives show top-dose activity, negative = toxicity, most hits filed as cytotoxic; HT-1080 IDH1 knockdown viability, ATP luminescence, 48 h;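 further: 0% = DMSO wells and -100% = cell-free medium wells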
#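 Knockdown cells (IDH1KD HT-1080) received compounds 2 h after plating at 750 cells/well and were kept 48 h at 37 °C in 5% FBS RPMI. A CellTiter-Glo luminescence read gave % activity for curve fitting.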
# * marks the source's active call; other numbers are inactive results; i = inactive; ? = inconclusive; · = no result shown; ! = not active in a repeat; [ ] = dose if it differs, or a comment. This is a sample that favours compounds with a hit; in the whole collection about 19% have one here. The call rests on the fitted dose curve; in most records, active means well fitted curve in the direction sought with a large enough effect; inconclusive means small, poorly fitted or top-dose-only effect, or another doubt; inactive means no such curve, though single readings can be large; an effect the other way counts as inactive or inconclusive. Unless noted, on the % scale 0 is the no-effect control and ±100 the full control effect; potency means the concentration at half of the fitted maximal effect.
SMILES,DT40 TDP1 no CPT,KB-3-1 cytotox,HT1080-NT tox,KB-V1 MDR tox,TDP1 cell CPT,HT1080 IDH1KD tx
O=C(Nc1nnc(COc2ccc(Cl)cc2)s1)c1ccco1,?,i,4%,i,29µM*,3%
CC(C)c1ccc(C2c3c(-c4ccccc4O)n[nH]c3C(=O)N2Cc2ccncc2)cc1 (centres undefined),?,i,·,?,?,·
CC(C)N(C)CCOC(=O)c1ccccc1Cl,1%,i,3%,i,-20%,-6%
CCOc1ccc(NC(=O)CN(C)C(=O)c2cccnc2Sc2ccc(C)cc2C)cc1OCC,-28%,i,5%,16µM*,-6%,-12%
CSc1ncc(CO)n1Cc1ccccc1,-2%,i,2%,i,17%,14%
O=C(NCc1cccc(C(F)(F)F)c1)c1csc([C@H]2C[C@H](O)[C@@H](CO)O2)n1,-8%,i,4%,i,-9%,?
C/C(=N\NC(=O)c1cccs1)c1c(O)cc(C)oc1=O,1%,i,-1%,i,-13%,0%
CN(Cc1ccccc1)C1=CC(=[N+]2CCCC2)CC(C)(C)C1,0.23µM*,i,?,i,0.33µM*,?
Cc1ccc(OCC(=O)OC2=C(C(=O)c3ccccc3)N(C)S(=O)(=O)c3ccccc32)cc1,4.1µM*,i,·,?,?,·
CSc1nc2c([nH]c3ccccc32)c(=O)n1-c1ccc(F)cc1,?,i,·,i,?,·
O=C(CCn1c(=O)[nH]c2ccccc2c1=O)N1CCN(c2ccc(Cl)cc2)CC1,-25%,i,7%,i,?,4%
COCCNC(=O)/C(C#N)=C/c1ccc(-c2ccc(S(=O)(=O)N3CCOCC3)cc2)o1,?,i,16%,i,?,-8%
COc1ccc(-c2cc3ccc(O)c(CN4CCC(C)CC4)c3oc2=O)cc1OC,?,i,·,i,-17%,·
Cc1ccc(CNC(=O)c2ccc(Cn3c(SCc4ccc(F)cc4)nc4cccnc43)cc2)o1,?,i,·,i,?,·
CCC(=O)N1CCN(c2nc3ccc(Br)cc3s2)CC1,18µM*,i,?,i,?,?
NC(=O)c1cnn2c(C(F)(F)F)cc(-c3ccc(F)cc3)nc12,?,i,-10%,13µM*,-28%,0%
COc1ncnc2c1ncn2CCCNCC(c1ccccc1)c1ccccc1,18µM*,i,-15%,i,23µM*,-8%
Cc1cc(-n2c(SCC(=O)Nc3ccc(Br)cc3)nc3n[nH]c(C)c3c2=N)ccc1Cl,?,?,1%,i,?,-4%
Cc1ccc(OCCN2CCN(C(=O)CCC(=O)Nc3nnc(CC(C)C)s3)CC2)cc1,10µM*,?,?,8.2µM*,?,9.2µM*
CN(C)CCCN1c2ccccc2Sc2ccccc21,18µM*!,i,?,?,16µM*,?
CC(C)CS(=O)(=O)c1oc(-c2ccc(F)cc2)nc1S(=O)(=O)c1ccccc1,0.46µM*,·,·,·,0.41µM*,·
CNc1ccc(-c2ccccc2CO)cn1,-4%,i,?,i,-1%,-3%
Cc1ccc(Cn2c(C(C)Nc3nc(-c4ccc(Cl)cc4)cs3)nc3cc(C(=O)NCCCO)ccc32)cc1 (centres undefined),8.2µM*,?,-18%,i,10µM*,-13%
CCOC(=O)[C@]12CCCC=C1N(Cc1ccco1)C(=O)[C@H](CC(=O)NCc1ccc(OC)c(OC)c1)C2,?,i,14%,i,?,10%
CCOC(=O)COc1ccc(CC)cc1C(=O)c1ccn2nc(-c3ccc(Cl)cc3)cc2n1,21µM*,i,·,?,21µM*,·
SMILES,DT40 TDP1 no CPT,KB-3-1 cytotox,HT1080-NT tox,KB-V1 MDR tox,TDP1 cell CPT,HT1080 IDH1KD tx
COC(=O)C(CCSC)NC(=O)c1cc2c(n(-c3ccc(Cl)cc3)c1=O)CCCC2=O (centres undefined),-14%,i,·,i,-17%,·
COc1cccc(Cn2c(=O)c(C)nc3cnc(OC)nc32)c1,-12%,·,·,·,-1%,·
Cc1onc(-c2ccccc2Cl)c1C(=O)Nc1nnc(C2CCCCC2)s1,?,i,·,i,?,·
CCOC(=O)c1ccc(NC(=O)c2cn3c4c(ccc(Cl)c4c2=O)OC(C)C3)cc1 (centres undefined),2%,i,·,?,-9%,·
COCCCNC(=O)/C(C#N)=C/c1c(N2CCN(c3ccccc3)CC2)nc2ccccn2c1=O,15µM*,i,5%,?,?,2%
O=C(NCc1cccnc1)c1ccc([N+](=O)[O-])o1,?,i,?,23µM*,?,?
Nc1cccc(Oc2cnccn2)c1,6%,i,3%,i,7%,0%
O=C(CSc1nnc(Nc2ccccc2F)s1)Nc1cccc(S(=O)(=O)N2CCCCC2)c1,?,i,-21%,i,?,?
Cc1cccc(NC(=O)c2ccccc2OCC(=O)c2ccccc2)c1,16µM*,i,-4%,?,?,5%

# Source: PubChem
